This note sets out measurements from the OligoGym collection.
Also: reference of the scale not given here.

In the first test the target is TCEANC2. The experiment in a line: pooled miR-30 sensor sort-seq; sequence = guide strand. As to conditions: shRNA.
The sequence TTCACAGTGTGACCTATCCTTG had a sensor-assay potency score (higher = more potent) of -0.944.
On the same count and under the same terms, then TTACGCATCTTGTTCACAGTGT, with 0.769; and TAGAAGGTCTATTTGAATGTTT, with -0.0592; and TTGATCAGGAAGCTCCAGCATA, with -0.895.
On the same count and under the same terms, to TTTCTGAGCATTTTTCCTCAAC belongs -1.1; to TATAGTAGTAACTTCATCTGAC, 0.875.

The next test has as its target TCERG1. The test is described as above. As to conditions: shRNA.
For TTATTATCGTCTCTCTTCCGTT, the sensor-assay potency score (higher = more potent) is -0.906.
Still for that read-out and setting: to TGAATCTTGAATCTTTAGCATG belongs -1.15.
Same read-out and setting: to TACATACTGATCAAACACCTGT belongs 0.349; to TATCAGACCATGACACATCTGA, 0.29; to TGGATCGACAGCATTGTCGGAG, -0.29.
The same measure, in the same setting: then TTGTCTTTTACTTTGCTCCATC, with -0.934.
In turn, TTGCTTTGAATCTTGAATCTTT gave a sensor-assay potency score (higher = more potent) of 0.533.
Still for that read-out and setting: then TTAATCTTCTCTTCTAACTTTT, with -0.478; and TTGTGCTTGCACTTGTGCCTGG, with 0.389; and TTGATGAACTATCTACTGCTTT, with -0.0553.
Still for that read-out and setting: then TTCTGATTGCTGAATAACCTTA, with -0.804; and TTTATTATCGTCTCTCTTCCGT, with 0.45.

The target in the next test is TCL1B. The description is as above. As to conditions: shRNA.
The sequence TTAATTAACCAGTACTGTGAGG came in with a sensor-assay potency score (higher = more potent) of -0.714.
The same measure, in the same setting: then TCTGCTATTTCCCAGAAACTGG, with -1.48; and TACATGAAGATCCTCACTGAGG, with -0.791.
Still for that read-out and setting: then TGTTAGGACCAGCTGCTCCATA, with -1.25.
The same measure, in the same setting: then ATGCTGGGTTCATATCTGCTGC, with -1.39; and TCCTCATCTTCGTAGATGCCAG, with -1.52.
TTCATATCTGCTGCCCTGGGAG came in with a sensor-assay potency score (higher = more potent) of -0.879.
As for TGCTCCATAGAGTCAATCTGGC, the sensor-assay potency score (higher = more potent) is -0.928.
Still for that read-out and setting: to TTTCCCAGAAACTGGAATCCGC belongs -0.902; to TTGAACCGCACGACCACAGTCA, -0.246; to AACTGGAATCCGCTGCTCGGTA, -1.06.
Same read-out and setting: then TCTGGATCCACAGACGGCCAGG, with -1.15.

The next test deals with TCTN3. The test is described as above. As to conditions: shRNA.
Sequence TTTTACTCTCTAGGAAACCTGC returned a sensor-assay potency score (higher = more potent) of -1.11.
As for TGTAACTTGCTGAGAATCCTGT, the sensor-assay potency score (higher = more potent) worked out at 0.381.
Still for that read-out and setting: then TTAGAATCCATGAAAACTCTTG, with 0.212.
The same measure, in the same setting: to TTTTAACAGAGCAACTTCCATT belongs -0.964; to TATAGGAATCGAACTCCTGATA, -0.82.
On the same count and under the same terms, to TTGAAGTGAATGATTCGCCTCC belongs 0.789; to TTGTCTACACAAACCCAGCTTG, -0.828.
Sequence TAACTTGCTGAGAATCCTGTAT displayed a sensor-assay potency score (higher = more potent) of -0.198.
Same read-out and setting: then TTTATAGCTGAAATGCTGCAGT, with 0.223.
Same read-out and setting: to TTACTCTCTAGGAAACCTGCAG belongs 0.205.
